According to PubChem BioAssay AID743364 (National Center for Advancing Translational Sciences (NCATS), 2014):
A number with no mark means an inactive call. Activity calls are given as the source filed them. The call rests on the fitted dose curve; in most records, active means well fitted curve in the direction sought with a large enough effect; inactive means no such curve, though single readings can be large or run the other way. Where a SMILES comes first, the peptide text is derived from it. [ ]: non-standard residue; d: D form. Orn = NCCC[C@H](N)C(=O)O

Experiment: qHTS profiling of inhibitors of Plasmodium falciparum (3D7) proliferation (acoustic dispense)

Q: For `CCC(C=C[C@@H]1OC(=O)C=C[C@H]1C)=C[C@H](C)CC=CC(C)=C[C@@H](C)C(=O)[C@@H](C)[C@H](O)[C@@H](C)CC(C)=CC(=O)O`, which activity change is on record?
A: The activity change was 22.5% [at 1.88 µM].

Q: With `Cc1cn(-c2cc(NC(=O)c3ccc(C)c(Nc4nccc(-c5cccnc5)n4)c3)cc(C(F)(F)F)c2)cn1` as the molecule, how does the outcome read?
A: The outcome was “inactive”.

Q: With `OB1OCc2cc(F)ccc21` as the molecule, how does the outcome read?
A: The outcome was “inactive”.

Q: For `O=C(Nc1cn[nH]c1-c1nc2ccc(CN3CCOCC3)cc2[nH]1)NC1CC1`, which outcome is on record?
A: Its outcome is “inactive”.

Q: With `COc1cc(NC(C)CCCN)c2ncccc2c1` (stereo not given) as the molecule, how does the outcome read?
A: Its outcome is “inactive”.

Q: Which outcome does the source give for `COc1ccc(-c2nc(N3CCOCC3)c3sc(CN(C)c4ncc(C(=O)NO)cn4)cc3n2)cn1` here?
A: Its outcome is “inactive”.

Q: With `CC1(C)N=C(N)N=C(N)N1c1ccc(Cl)cc1` as the molecule, how does the outcome read?
A: The outcome was “inactive”.

Q: Which outcome does the source give for `O=C1c2c(O)ccc(O)c2C(=O)c2c(NCCNCCO)ccc(NCCNCCO)c21` here?
A: The outcome was “inactive”.

Q: With `CCCCN(CCCC)CCC(O)c1cc2c(Cl)cc(Cl)cc2c2cc(C(F)(F)F)ccc12` (stereo not given) as the molecule, how does the outcome read?
A: The outcome was “inactive”.

Q: Which outcome does the source give for `COc1cc([C@@H]2c3cc4c(cc3[C@@H](O[C@@H]3O[C@@H]5CO[C@@H](c6cccs6)O[C@@H]5[C@H](O)[C@@H]3O)[C@H]3COC(=O)[C@H]23)OCO4)cc(OC)c1O` here?
A: Its outcome is “inactive”.

Q: For `CC(Sc1nc2ccccc2[nH]1)C(=O)NN=Cc1cc(Br)ccc1O` (stereo not given), which activity change is on record?
A: The activity change was 28.2% [at 4.15 µM].

Q: For `COc1ccc2cc3[n+](cc2c1OC)CCc1cc2c(cc1-3)OCO2`, which outcome is on record?
A: Its outcome is “inactive”.

Q: For `C=C[C@@H]1CN2CCC1C[C@@H]2C(O)c1ccnc2ccc(OC)cc12` (stereo not given in full), which outcome is on record?
A: Its outcome is “inactive”.

Q: Which outcome does the source give for `CO[C@@H]1C(N(C)C(=O)c2ccccc2)C[C@H]2O[C@]1(C)n1c3ccccc3c3c4c(c5c6ccccc6n2c5c31)C(=O)NC4=O` (stereo not given in full) here?
A: The outcome was “inactive”.

Q: With `COCCn1c2c([n+](Cc3cnccn3)c1C)C(=O)c1ccccc1C2=O` as the molecule, how does the outcome read?
A: The outcome was “inactive”.

Q: Which outcome does the source give for `c1cncc(CN2CCC(n3ncc4c(N5CCOCC5)nc(-c5ccc6[nH]ccc6c5)nc43)CC2)c1` here?
A: Its outcome is “inactive”.

Q: Which outcome does the source give for `Cn1cc(C2=C(c3c4n(c5ccccc35)CCC(CN)C4)C(=O)NC2=O)c2ccccc21` (stereo not given) here?
A: Its outcome is “inactive”.

Q: For `CN(C)c1ccc2nc3ccc(=[N+](C)C)cc-3sc2c1`, which outcome is on record?
A: Its outcome is “inactive”.

Q: Which outcome does the source give for `CN[C@@H](C)C(=O)N[C@H]1CCCC[C@H]2CC[C@@H](C(=O)N[C@@H](c3ccccc3)c3cn(CCCCc4ccc(CCCCn5cc([C@@H](NC(=O)[C@@H]6CC[C@@H]7CCCC[C@H](NC(=O)[C@H](C)NC)C(=O)N76)c6ccccc6)nn5)cc4)nn3)N2C1=O` here?
A: The outcome was “inactive”.

Q: For `CC[C@H]1CN2CCc3cc(OC)c(OC)cc3[C@H]2C[C@@H]1C[C@@H]1NCCc2cc(OC)c(OC)cc21`, which outcome is on record?
A: Its outcome is “inactive”.

Q: Which outcome does the source give for `COc1cc(C)c2c(Oc3cccc(C(F)(F)F)c3)c(OC)cc(NCCCC(C)N)c2n1` (stereo not given) here?
A: The outcome was “inactive”.

Q: With `CCCCN(CCCC)CC(O)c1cc(Cl)cc2c1-c1ccc(Cl)cc1C2=Cc1ccc(Cl)cc1` (stereo not given) as the molecule, how does the outcome read?
A: The outcome was “inactive”.

Q: With `Nc1cccc(-c2csc(NC(=O)CCCCCCC(=O)NO)n2)c1` as the molecule, how does the outcome read?
A: The outcome was “inactive”.

Q: With `Cn1c(=O)c(-c2c(Cl)cccc2Cl)cc2cnc(Nc3cccc(C(=O)O)c3)nc21` as the molecule, how does the outcome read?
A: The outcome was “inactive”.

Q: For `CN([C@@H](Cc1ccc(OS(=O)(=O)c2cccc3cnccc23)cc1)C(=O)N1CCN(c2ccccc2)CC1)S(=O)(=O)c1cccc2cnccc12`, which outcome is on record?
A: The outcome was “inactive”.

Q: For `CC[C@]1(O)C[C@H]2CN(CCC3=c4ccccc4=N[C]3[C@@](C(=O)OC)(c3cc4c(cc3OC)N(C)[C@H]3[C@@](O)(C(N)=O)[C@H](O)[C@]5(CC)C=CCN6CC[C@]43[C@@H]65)C2)C1`, which outcome is on record?
A: Its outcome is “inactive”.

Q: For `C=CCNC1=C2C[C@@H](C)C[C@H](OC)[C@@H](O)[C@@H](C)C=C(C)[C@H](OC(N)=O)[C@@H](OC)C=CC=C(C)C(=O)NC(=CC1=O)C2=O`, which outcome is on record?
A: Its outcome is “inactive”.

Q: Which outcome does the source give for `COc1ncnc(NS(=O)(=O)c2ccc(N)cc2)c1OC` here?
A: Its outcome is “inactive”.

Q: For `CC(C)Oc1cc(Nc2nc(N[C@@H](C)c3ccc(F)cn3)ncc2Cl)[nH]n1`, which outcome is on record?
A: The outcome was “inactive”.

Q: With `CN(C)c1ccc(C(=C2C=CC(=[N+](C)C)C=C2)c2ccc(N(C)C)cc2)cc1` as the molecule, how does the outcome read?
A: Its outcome is “inactive”.

Q: For `CC(C)C[C@@H]1NC(=O)[C@H](CCCN)NC(=O)[C@H](C(C)C)NC(=O)[C@@H]2CCCN2C(=O)[C@@H](Cc2ccccc2)NC(=O)[C@H](CC(C)C)NC(=O)[C@H](CCCN)NC(=O)[C@H](C(C)C)NC(=O)[C@@H]2CCCN2C(=O)[C@@H](Cc2ccccc2)NC1=O` (cyclo(V[Orn]L[dF]PV[Orn]L[dF]P)), which outcome is on record?
A: The outcome was “inactive”.

Q: Which outcome does the source give for `Clc1ccc2c(N3CCN(CCCN4CCN(c5ccnc6cc(Cl)ccc56)CC4)CC3)ccnc2c1` here?
A: The outcome was “inactive”.

Q: For `CC(C=CC(=O)NO)=C[C@@H](C)C(=O)c1ccc(N(C)C)cc1`, which outcome is on record?
A: The outcome was “inactive”.

Q: For `CSc1cccc(Nc2ncc3cc(-c4c(Cl)cccc4Cl)c(=O)n(C)c3n2)c1`, which outcome is on record?
A: The outcome was “inactive”.

Q: Which outcome does the source give for `C[C@H]1[C@@H](OC(=O)CCC(=O)O)O[C@@H]2O[C@@]3(C)CC[C@@H]4[C@H](C)CC[C@@H]1[C@@]24OO3` here?
A: The outcome was “inactive”.
